Experimental data reported in ChEMBL document CHEMBL2218924, “A broad activity screen in support of a chemogenomic map for kinase signalling research and drug discovery” (Biochem J, 2013).

How the values were obtained:
[1] = molecular target: T1, cGMP-dependent protein kinase 1 (Homo sapiens) (UniProt Q13976); details: at 1 µM
T1 sequence (whole entry): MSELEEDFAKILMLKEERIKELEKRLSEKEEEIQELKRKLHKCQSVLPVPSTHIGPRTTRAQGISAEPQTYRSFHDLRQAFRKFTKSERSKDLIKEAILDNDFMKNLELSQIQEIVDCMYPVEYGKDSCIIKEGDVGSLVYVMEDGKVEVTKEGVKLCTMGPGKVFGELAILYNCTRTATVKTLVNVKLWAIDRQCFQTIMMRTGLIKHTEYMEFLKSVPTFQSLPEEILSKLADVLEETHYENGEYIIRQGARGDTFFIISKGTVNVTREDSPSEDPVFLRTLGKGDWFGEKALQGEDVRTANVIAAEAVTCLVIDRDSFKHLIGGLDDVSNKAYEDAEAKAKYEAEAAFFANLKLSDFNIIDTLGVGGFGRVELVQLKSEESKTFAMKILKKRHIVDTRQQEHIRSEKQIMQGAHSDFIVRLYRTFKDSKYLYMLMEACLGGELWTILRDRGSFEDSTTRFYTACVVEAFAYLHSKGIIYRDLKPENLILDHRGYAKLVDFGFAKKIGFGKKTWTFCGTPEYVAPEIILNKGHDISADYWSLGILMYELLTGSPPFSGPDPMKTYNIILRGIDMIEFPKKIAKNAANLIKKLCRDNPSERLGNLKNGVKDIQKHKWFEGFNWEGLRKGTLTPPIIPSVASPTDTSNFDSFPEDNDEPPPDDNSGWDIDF

[2] = molecular target: T1, cGMP-dependent protein kinase 1 (Homo sapiens); details: at 10 µM
[3] = molecular target: T1, cGMP-dependent protein kinase 1 (Homo sapiens); details: at 1 µM; remark: listed apart in the source
[4] = molecular target: T1, cGMP-dependent protein kinase 1 (Homo sapiens); details: at 10 µM; remark: listed apart in the source
[5] = molecular target: T2, MAP kinase-activated protein kinase 5 (Homo sapiens) (UniProt Q8IW41); details: at 1 µM
T2 sequence (whole entry): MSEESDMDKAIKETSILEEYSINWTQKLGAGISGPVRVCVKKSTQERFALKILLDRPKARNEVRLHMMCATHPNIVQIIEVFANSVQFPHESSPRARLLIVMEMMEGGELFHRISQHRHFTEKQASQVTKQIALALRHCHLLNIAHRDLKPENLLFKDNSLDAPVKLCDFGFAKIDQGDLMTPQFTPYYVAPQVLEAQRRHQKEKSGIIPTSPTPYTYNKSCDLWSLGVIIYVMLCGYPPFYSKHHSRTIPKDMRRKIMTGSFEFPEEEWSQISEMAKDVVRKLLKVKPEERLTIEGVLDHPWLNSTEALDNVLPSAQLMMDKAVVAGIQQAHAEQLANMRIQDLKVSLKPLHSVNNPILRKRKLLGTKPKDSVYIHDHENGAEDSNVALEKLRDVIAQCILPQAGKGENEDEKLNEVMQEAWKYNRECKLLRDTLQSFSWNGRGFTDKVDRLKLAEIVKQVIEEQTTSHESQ

[6] = molecular target: T2, MAP kinase-activated protein kinase 5 (Homo sapiens); details: at 10 µM
[7] = molecular target: Serine/threonine-protein kinase N2 (Homo sapiens) (UniProt Q16513); details: at 1 µM
Sequence of Serine/threonine-protein kinase N2 (Homo sapiens) (Q16513 whole entry, looked up): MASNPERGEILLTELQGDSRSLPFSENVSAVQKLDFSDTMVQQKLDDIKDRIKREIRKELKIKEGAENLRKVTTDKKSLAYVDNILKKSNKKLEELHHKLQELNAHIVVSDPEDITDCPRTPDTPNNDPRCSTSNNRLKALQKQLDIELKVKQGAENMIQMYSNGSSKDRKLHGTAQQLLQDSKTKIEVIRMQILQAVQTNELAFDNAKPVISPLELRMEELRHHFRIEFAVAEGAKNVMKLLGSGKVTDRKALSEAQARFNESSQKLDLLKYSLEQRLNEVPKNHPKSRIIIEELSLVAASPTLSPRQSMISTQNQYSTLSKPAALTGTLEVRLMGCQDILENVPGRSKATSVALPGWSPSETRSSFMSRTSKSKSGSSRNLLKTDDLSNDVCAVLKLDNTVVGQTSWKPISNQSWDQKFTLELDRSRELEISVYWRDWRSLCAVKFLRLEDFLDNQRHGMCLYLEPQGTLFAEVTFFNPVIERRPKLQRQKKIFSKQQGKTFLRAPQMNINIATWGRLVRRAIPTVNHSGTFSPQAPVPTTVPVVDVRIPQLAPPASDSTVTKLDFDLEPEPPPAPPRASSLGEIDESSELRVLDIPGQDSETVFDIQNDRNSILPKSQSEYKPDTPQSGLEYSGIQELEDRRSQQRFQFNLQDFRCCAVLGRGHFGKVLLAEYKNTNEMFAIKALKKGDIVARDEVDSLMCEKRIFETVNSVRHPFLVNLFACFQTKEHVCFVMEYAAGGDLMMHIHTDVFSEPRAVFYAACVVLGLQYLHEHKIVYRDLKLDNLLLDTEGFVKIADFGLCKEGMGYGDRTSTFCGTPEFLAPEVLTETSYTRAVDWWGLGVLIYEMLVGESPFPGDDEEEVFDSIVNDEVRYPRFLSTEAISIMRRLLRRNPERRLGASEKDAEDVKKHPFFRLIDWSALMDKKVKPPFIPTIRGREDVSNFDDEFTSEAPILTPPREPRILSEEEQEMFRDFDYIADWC

[8] = molecular target: Serine/threonine-protein kinase N2 (Homo sapiens) (UniProt Q16513); details: at 10 µM
[9] = molecular target: Tyrosine-protein kinase FRK (Homo sapiens) (UniProt P42685); details: at 1 µM
Sequence of Tyrosine-protein kinase FRK (Homo sapiens) (P42685 whole entry): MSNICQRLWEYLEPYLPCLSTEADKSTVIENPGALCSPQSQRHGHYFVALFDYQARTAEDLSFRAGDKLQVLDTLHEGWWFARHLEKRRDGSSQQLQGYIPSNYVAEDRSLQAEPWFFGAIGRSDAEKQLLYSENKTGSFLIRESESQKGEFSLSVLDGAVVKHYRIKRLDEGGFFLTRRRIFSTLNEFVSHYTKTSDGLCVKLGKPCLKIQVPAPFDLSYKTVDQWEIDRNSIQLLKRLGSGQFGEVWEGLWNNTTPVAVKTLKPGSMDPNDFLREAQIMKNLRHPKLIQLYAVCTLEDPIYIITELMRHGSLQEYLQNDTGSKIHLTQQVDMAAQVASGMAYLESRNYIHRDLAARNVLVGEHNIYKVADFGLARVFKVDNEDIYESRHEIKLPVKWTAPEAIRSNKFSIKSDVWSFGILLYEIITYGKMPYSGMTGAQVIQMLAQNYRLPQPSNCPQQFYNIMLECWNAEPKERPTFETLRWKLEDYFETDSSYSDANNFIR

[10] = molecular target: Tyrosine-protein kinase FRK (Homo sapiens) (UniProt P42685); details: at 10 µM

SMILES | residual activity [1] [%] | residual activity [2] [%] | residual activity [3] [%] | residual activity [4] [%] | residual activity [5] [%] | residual activity [6] [%] | residual activity [7] [%] | residual activity [8] [%] | residual activity [9] [%] | residual activity [10] [%]
NC(=O)c1ccc2[nH]c(-c3ccc(Oc4ccc(Cl)cc4)cc3)nc2c1 | 99 | 105 | 105 | 77 | 91 | 67 | 101 | 90 | 94 | 106
O=C(O)c1ccc2c3c1cccc3c(=O)n1c3ccccc3nc21 | 95 | 97 | 98 | 83 | 81 | 62 | 96 | 86 | 95 | 90
O=Nc1c(-c2c(O)[nH]c3ccccc23)[nH]c2ccccc12 | 77 | 67 | 79 | 45 | 78 | 24 | 91 | 48 | 13 | 6
O=c1c2ccccc2[nH]c(=S)n1CCN1CCC(=C(c2ccc(F)cc2)c2ccc(F)cc2)CC1 | 107 | 103 | 86 | 87 | 94 | 74 | 114 | 109 | 101 | 89
O=C1NC(=O)/C(=C/c2ccc3c(c2)OC(F)(F)O3)S1 | 105 | 108 | 72 | 52 | 106 | 37 | 117 | 97 | 101 | 107
CC#CC(=O)Nc1cc2c(Nc3ccc(F)c(Cl)c3)ncnc2cn1 | 103 | 102 | 86 | 92 | 84 | 77 | 94 | 98 | 97 | 92
COc1cc2ncc(-c3ccccc3)nc2cc1OC |  |  |  |  | 125 | 85 |  |  | 90 | 90
CCN(CC)CCCCN1c2ccccc2Oc2ccc(Cl)cc21 | 113 | 110 | 97 | 94 | 96 | 112 | 107 | 124 | 105 | 119
COc1cc2ncnc(Nc3ccc(Oc4ccccc4)cc3)c2cc1OC | 119 | 143 | 76 | 110 | 120 | 118 | 91 | 120 | 39 | 7
O=C1Nc2ccccc2/C1=C1/Nc2ccccc2/C1=N\OCCC(O)CO (centres undefined) | 56 | 19 | 44 | 9 |  | 27 | 76 | 53 | 11 | 1
N#CCCc1ccc2c(c1)-c1[nH]c3ccc([N+](=O)[O-])cc3c1CC(=O)N2 |  |  |  |  | 68 | 43 | 57 | 28 | 54 | 22
Cc1cccc(-c2[nH]c(C(C)(C)C)nc2-c2ccc3c(c2)OCO3)n1 |  |  |  |  | 92 | 77 |  |  |  | 92
Cc1cc(Nc2nc(-c3ccccc3)nc3ccccc23)n[nH]1 | 82 | 39 | 82 | 27 |  |  |  | 58 | 46 | 8
O=C1NC(=O)c2c1c1c3ccccc3[nH]c1c1[nH]c3cc(Br)ccc3c21 | 99 | 113 | 92 | 83 | 105 | 106 | 87 | 84 | 94 | 90
Oc1ccc(Nc2nc(-c3ccc(Cl)cc3)cs2)cc1 | 100 | 99 | 113 | 111 | 115 | 69 | 110 | 107 | 104 | 118
Oc1n[nH]c2nnc(-c3c(-c4ccccc4)nn4ccccc34)cc12 | 99 | 100 | 89 | 78 | 115 | 112 | 86 | 86 | 88 | 92
Cc1nc(-c2ccccc2)c(-c2ccncc2)o1 | 93 | 80 | 115 | 90 | 110 | 115 | 99 | 76 | 1 | 2
N#Cc1cnc2cnc(NCc3cccnc3)cc2c1Nc1ccc(F)c(Cl)c1 | 4 | 9 |  |  | 78 | 101 | 4 | 3 | 28 | 22
Nc1n[nH]c2nnc(-c3c(-c4ccccc4)nn4ccccc34)cc12 | 95 | 104 | 92 | 76 | 104 | 101 | 91 | 76 | 99 | 46

SMILES | residual activity [1] [%] | residual activity [2] [%] | residual activity [3] [%] | residual activity [4] [%] | residual activity [5] [%] | residual activity [6] [%] | residual activity [7] [%] | residual activity [8] [%] | residual activity [9] [%] | residual activity [10] [%]
c1ccc(-c2n[nH]cc2-c2ccnc3ccccc23)nc1 |  |  |  |  | 73 | 90 | 89 | 103 | 84 | 25
CN(C)CCCn1cc(C2=C(c3c[nH]c4ccccc34)C(=O)NC2=O)c2ccccc21 | 60 | 14 | 34 | 6 | 125 | 107 | 23 | 6 |  | 84
c1ccc2c(-c3ccncc3)c[nH]c2c1 | 76 | 23 | 54 | 12 | 87 | 90 | 30 | 8 | 88 | 97
CC[n+]1c(/C=C/N(C)c2ccccc2)n(-c2ccccc2)c2ccc(-c3nc4ccccc4s3)cc21 | 105 | 80 | 87 | 60 | 104 | 133 | 94 | 77 | 108 | 123
N#CC(C#N)=C(N)/C(C#N)=C/c1ccc(O)cc1 |  |  |  |  |  | 92 |  | 117 |  | 91
CCN(CC)C(=O)c1ccc(Nc2nc(OCC3CCCCC3)c3nc[nH]c3n2)cc1 |  |  |  |  |  | 12 | 66 | 12 | 78 | 38
Nc1cccc(-c2cc3c(Oc4cccc(O)c4)ncnc3[nH]2)c1 |  |  |  | 91 | 100 | 71 | 98 | 67 | 1 | 0
O=C1Nc2ccc(Br)cc2/C1=C\c1cc2c([nH]1)CCCC2 | 100 | 99 | 105 | 97 | 82 | 99 |  | 112 | 102 | 103
O=C(Nc1cccc(Nc2cc(Nc3cccc(C(F)(F)F)c3)ncn2)c1)C1CC1 | 117 | 100 | 81 | 88 | 110 | 24 | 93 | 93 | 101 | 73
Oc1c2ccccc2c2c3c(cccc13)N=N2 | 79 | 79 | 90 | 60 | 59 | 14 | 74 | 32 | 91 | 58
COc1ccc(C(=O)Nc2sc3c(c2C(N)=O)CCCC3)cc1OC | 104 | 88 | 79 | 90 | 59 | 76 | 88 | 114 | 91 | 80
COc1ccc(S(=O)(=O)N(CCO)c2ccccc2CN(C)C/C=C/c2ccc(Cl)cc2)cc1 | 101 | 99 | 103 | 86 | 98 | 53 | 95 | 69 | 100 | 125
Cn1cnc2cc3c(Nc4cccc(Br)c4)ncnc3cc21 | 115 | 87 | 93 | 88 | 78 | 78 | 101 | 97 | 72 | 28
CO[C@H]1C[C@@H]2CC[C@@H](C)[C@@](O)(O2)C(=O)C(=O)N2CCCC[C@H]2C(=O)O[C@H]([C@H](C)C[C@@H]2CC[C@@H](O)[C@H](OC)C2)CC(=O)[C@H](C)/C=C(\C)[C@@H](O)[C@@H](OC)C(=O)[C@H](C)C[C@H](C)/C=C/C=C/C=C/1C | 101 | 128 | 86 | 85 | 57 | 62 | 95 | 116 | 95 | 112
COc1cc2ncnc(Nc3ccc(NC(=O)c4ccccc4)cc3)c2cc1OC | 105 | 99 | 90 |  | 105 | 76 |  |  | 109 | 76
CC(=O)c1ccc(N2CCOCC2)cc1O |  |  |  |  | 77 | 109 | 100 | 109 | 109 | 99
O=C(Nc1cccc(Nc2nccc(Nc3cccc(C(F)(F)F)c3)n2)c1)C1CC1 | 100 | 101 | 90 | 66 | 128 | 65 | 106 | 96 | 53 | 11
CC(=O)O/N=C1\C(=C2\C(=O)Nc3cc(Br)ccc32)Nc2ccccc21 | 101 | 112 | 102 | 76 | 105 |  | 98 | 79 | 17 | 1
Nc1nc(Nc2ccc(S(N)(=O)=O)cc2)nn1C(=S)Nc1c(F)cccc1F |  |  |  |  | 32 | 2 | 5 | 2 | 20 | 0
